Measured values reported in PubChem BioAssay (EPA / NIEHS).
Records with an inconclusive call do not appear. Activity calls are given as the source filed them. How the source made its calls, unless noted: active means hit-call score of the fitted dose curve at least 0.9, where 1 is the maximum; inactive means score below 0.9.

Experiments:
[1] = read-out: Phosphatase and tensin (PTEN), PTEN (gene 5728); assay: LTEA_HepaRG_PTEN: Life Technologies and Expression Analysis (LTEA) Assay for Phosphatase and tensin (PTEN) using HepaRG (AID 2283523); conditions: mRNA level, 48 h; actives raise or lower the signal
Summary of the method: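 Expression of PTEN is quantified in the human liver line HepaRG following two days of dosing (top concentration 100 uM, half-log dilutions, 0.5% DMSO). Values derive from bidirectional curve fitting relative to DMSO controls.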

[2] = read-out: solute carrier (SLC22A1), SLC22A1 (gene 6580); assay: LTEA_HepaRG_SLC22A1: Life Technologies and Expression Analysis (LTEA) Assay for solute carrier (SLC22A1) using HepaRG (AID 2283524); conditions: mRNA level, 48 h; actives raise or lower the signal;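 on AC50: differentiated human HepaRG liver cells in serum-free induction medium; TaqMan qRT-PCR normalized to ACTB GAPDH and POLR2A housekeeping genes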
Summary of the method: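 Transcript induction or suppression of SLC22A1 in human HepaRG cultures is scored after 48 h chemical treatment, with DMSO (0.5%) as baseline for bidirectional fitting. Concentrations span eight half-log points topping at 100 uM.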

[3] = read-out: Pyruvate Dehydrogenase Kinase 4 (PDK4), PDK4 (gene 5166); assay: LTEA_HepaRG_PDK4: Life Technologies and Expression Analysis (LTEA) Assay for Pyruvate Dehydrogenase Kinase 4 (PDK4) using HepaRG (AID 2283525); conditions: mRNA level, 48 h; actives raise or lower the signal
Summary of the method: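 Eight-point, half-log concentration series (max 100 uM, 0.5% DMSO) applied to differentiated HepaRG cells for 48 h in duplicate. Endpoint: PDK4 mRNA induction or repression by qRT-PCR against DMSO baseline.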

[4] = read-out: NAD(P)H dehydrogenase [quinone] 1 (NQO1), NQO1 (gene 1728); assay: LTEA_HepaRG_NQO1: Life Technologies and Expression Analysis (LTEA) Assay for NAD(P)H dehydrogenase [quinone] 1 (NQO1) using HepaRG (AID 2283526); conditions: mRNA level, 48 h; actives raise or lower the signal
Summary of the method: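 qRT-PCR read-out (Fluidigm TaqMan), normalized to three housekeeping genes, after 48 h chemical exposure of HepaRG cells. Concentrations: eight points, top 100 uM, half-log steps, 0.5% DMSO vehicle. Gain or loss of signal fitted relative to DMSO.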

[5] = read-out: Nuclear factor erythroid 2-related factor 2 (Homo sapiens) (UniProt Q16236); assay: LTEA_HepaRG_NFE2L2: Life Technologies and Expression Analysis (LTEA) Assay for Nuclear factor erythroid 2-related factor 2 (NFE2L2) Transcription Factor using HepaRG (AID 2283527); conditions: mRNA level, 48 h; actives raise or lower the signal;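 further: TaqMan qRT-PCR transcript level normalised to ACTB GAPDH and POLR2A housekeeping genes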
Summary of the method: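 Human liver HepaRG line treated in duplicate for 48 h with an eight-point series topping at 100 uM. Gene expression of NFE2L2 by qRT-PCR, bidirectionally fitted against the vehicle control.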

[6] = read-out: succinate dehydrogenase complex iron sulfur subunit B (SDHB), SDHB (gene 6390); assay: LTEA_HepaRG_SDHB: Life Technologies and Expression Analysis (LTEA) Assay for succinate dehydrogenase complex iron sulfur subunit B (SDHB) using HepaRG (AID 2283528); conditions: mRNA level, 48 h; actives raise or lower the signal
Summary of the method: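 HepaRG, 48 h exposure, 8-pt half-log series from 100 uM in 0.5% DMSO, duplicates. Readout: SDHB mRNA by Fluidigm qRT-PCR vs housekeeping genes; bidirectional fit relative to DMSO.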

[7] = read-out: Signal transducer and activator of transcription 3 (Homo sapiens) (UniProt P40763); assay: LTEA_HepaRG_STAT3: Life Technologies and Expression Analysis (LTEA) Assay for Signal transducer and activator of transcription (STAT3) using HepaRG (AID 2283529); conditions: mRNA level, 48 h; actives raise or lower the signal
Summary of the method: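 In this transcriptional endpoint, HepaRG cultures receive test chemicals at up to 100 uM for 48 h, tested in duplicate. STAT3 mRNA is normalized to ACTB, GAPDH and POLR2A.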

[8] = read-out: solute carrier (SLCO1B1), SLCO1B1 (gene 10599); assay: LTEA_HepaRG_SLCO1B1: Life Technologies and Expression Analysis (LTEA) Assay for solute carrier (SLCO1B1) using HepaRG (AID 2283530); conditions: mRNA level, 48 h; actives raise or lower the signal
Summary of the method: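 Gain or loss of SLCO1B1 mRNA is fitted against the 0.5% DMSO vehicle in human HepaRG liver cells treated 48 h at up to 100 uM in half-log steps. Expression comes from qRT-PCR normalized to endogenous controls.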

[9] = read-out: sulfotransferase 2A1 (SULT2A1), SULT2A1 (gene 6822); assay: LTEA_HepaRG_SULT2A1: Life Technologies and Expression Analysis (LTEA) Assay for sulfotransferase 2A1 (SULT2A1) using HepaRG (AID 2283531); conditions: mRNA level, 48 h; actives raise or lower the signal
Summary of the method: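 Cells were plated and cultured 48 h, switched to serum-free induction medium, then dosed in duplicate for 48 h (8 concentrations, max 100 uM). RNA was isolated and SULT2A1 expression measured by qRT-PCR; gain or loss of signal fitted relative to DMSO.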

[10] = read-out: Transforming Growth Factor (TGFA), TGFA (gene 7039); assay: LTEA_HepaRG_TGFA: Life Technologies and Expression Analysis (LTEA) Assay for Transforming Growth Factor (TGFA) using HepaRG (AID 2283532); conditions: mRNA level, 48 h; actives raise or lower the signal
Summary of the method: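 Gene expression of TGFA was quantified by qRT-PCR after human HepaRG cells were treated for 48 h with test chemicals (eight concentrations, highest 100 uM, 0.5% DMSO). Activity in either direction was fitted relative to DMSO.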

[11] = read-out: Transforming Growth Factor (TGFB1), TGFB1 (gene 7040); assay: LTEA_HepaRG_TGFB1: Life Technologies and Expression Analysis (LTEA) Assay for Transforming Growth Factor (TGFB1) Transporter using HepaRG (AID 2283533); conditions: mRNA level, 48 h; actives raise or lower the signal
Summary of the method: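 Expression change of TGFB1 in human HepaRG cells is measured after a 48 h chemical exposure, up to 100 uM in 0.5% DMSO vehicle. Curves are fitted in both directions relative to the DMSO baseline.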

TIMP1, TIMP1 (gene 7076) = assay: LTEA_HepaRG_TIMP1: Life Technologies and Expression Analysis (LTEA) Assay for TIMP1 using HepaRG (AID 2283534); conditions: mRNA level, 48 h; actives raise or lower the signal;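 further: TaqMan qRT-PCR signal normalized to ACTB GAPDH and POLR2A housekeeping genes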
Summary of the method: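 We dosed human liver HepaRG cultures for 48 hours with up to 100 uM test chemical and measured TIMP1 expression by qRT-PCR. Activity in either direction is fitted relative to the 0.5% DMSO vehicle.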

[12] = read-out: Tumor necrosis factor receptor 1 (TNFRSF1A), TNFRSF1A (gene 7132); assay: LTEA_HepaRG_TNFRSF1A: Life Technologies and Expression Analysis (LTEA) Assay for Tumor necrosis factor receptor 1 (TNFRSF1A) using HepaRG (AID 2283535); conditions: mRNA level, 48 h; actives raise or lower the signal
Summary of the method: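 Expression of TNFRSF1A in human HepaRG liver cells was measured by qRT-PCR 48 h after chemical dosing (maximum 100 uM). Bidirectional curve fitting used 0.5% DMSO as baseline.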

[13] = read-out: Thyroid Hormone Responsive (THRSP), THRSP (gene 7069); assay: LTEA_HepaRG_THRSP: Life Technologies and Expression Analysis (LTEA) Assay for Thyroid Hormone Responsive (THRSP) using HepaRG (AID 2283536); conditions: mRNA level, 48 h; actives raise or lower the signal
Summary of the method: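 Cell model: human HepaRG, approx. 100,000 cells/well, 0.5% DMSO vehicle. Exposure lasts 48 h; phenobarbital 1 mM serves as induction positive control. Gene expression is measured by qRT-PCR against three endogenous control genes.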

[14] = read-out: UDP glucuronosyltransferase (UGT1A1), UGT1A1 (gene 54658); assay: LTEA_HepaRG_UGT1A1: Life Technologies and Expression Analysis (LTEA) Assay for UDP glucuronosyltransferase (UGT1A1) using HepaRG (AID 2283538); conditions: mRNA level, 48 h; actives raise or lower the signal
Summary of the method: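 HepaRG, 48 h chemical exposure (top 100 uM, half-log 8-pt, 0.5% DMSO vehicle), duplicate wells; qRT-PCR (TaqMan, Fluidigm array) for UGT1A1 mRNA, housekeeping-normalized; bidirectional curve fit vs DMSO baseline.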

[15] = read-out: UDP glucuronosyltransferase (UGT1A6), UGT1A6 (gene 54578); assay: LTEA_HepaRG_UGT1A6: Life Technologies and Expression Analysis (LTEA) Assay for UDP glucuronosyltransferase (UGT1A6) using HepaRG (AID 2283539); conditions: mRNA level, 48 h; actives raise or lower the signal
Summary of the method: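 Endpoint is UGT1A6 transcript induction or loss in a human liver cell line, quantified by TaqMan qRT-PCR 48 h after dosing. Concentrations ran from 100 uM downward in half-log steps in 0.5% DMSO; activity was fitted in both directions versus vehicle.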

[16] = read-out: X-box binding protein 1 (XBP1), XBP1 (gene 7494); assay: LTEA_HepaRG_XBP1: Life Technologies and Expression Analysis (LTEA) Assay for X-box binding protein 1 (XBP1) using HepaRG (AID 2283540); conditions: mRNA level, 48 h; actives raise or lower the signal
Summary of the method: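 Human HepaRG monolayers receive test chemical for 48 h across an eight-point half-log series starting at 100 uM. XBP1 mRNA gain or loss is scored against DMSO by qRT-PCR.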

[17] = read-out: Cellular tumor antigen p53 (Homo sapiens) (UniProt P04637); assay: LTEA_HepaRG_TP53: Life Technologies and Expression Analysis (LTEA) Assay for Tumor Protein P53 (TP53) using HepaRG (AID 2283537); conditions: mRNA level, 48 h; actives raise or lower the signal
Summary of the method: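 HepaRG, 48 h exposure, top 100 uM, half-log 8-point, 0.5% DMSO vehicle, duplicates. Read: TP53 mRNA by TaqMan qRT-PCR, normalised to ACTB/GAPDH/POLR2A; bidirectional fit vs DMSO.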

[18] = ATG_XTT_Cytotoxicity: Cytotoxicity Assessment in the Attagene TRANS-FACTORIAL HepG2 Assay (AID 2283584; active means hit-call score of the fitted dose curve at least 0.9, where 1 is the maximum)
Summary of the method: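 Transfect HepG2 with GAL4-UAS reporter units, dose compound, incubate 24 h, then measure viable cell number by XTT. Fit concentration response against DMSO baseline.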

Chain of Signal transducer and activator of transcription 3 (Homo sapiens) (P40763 whole entry, looked up): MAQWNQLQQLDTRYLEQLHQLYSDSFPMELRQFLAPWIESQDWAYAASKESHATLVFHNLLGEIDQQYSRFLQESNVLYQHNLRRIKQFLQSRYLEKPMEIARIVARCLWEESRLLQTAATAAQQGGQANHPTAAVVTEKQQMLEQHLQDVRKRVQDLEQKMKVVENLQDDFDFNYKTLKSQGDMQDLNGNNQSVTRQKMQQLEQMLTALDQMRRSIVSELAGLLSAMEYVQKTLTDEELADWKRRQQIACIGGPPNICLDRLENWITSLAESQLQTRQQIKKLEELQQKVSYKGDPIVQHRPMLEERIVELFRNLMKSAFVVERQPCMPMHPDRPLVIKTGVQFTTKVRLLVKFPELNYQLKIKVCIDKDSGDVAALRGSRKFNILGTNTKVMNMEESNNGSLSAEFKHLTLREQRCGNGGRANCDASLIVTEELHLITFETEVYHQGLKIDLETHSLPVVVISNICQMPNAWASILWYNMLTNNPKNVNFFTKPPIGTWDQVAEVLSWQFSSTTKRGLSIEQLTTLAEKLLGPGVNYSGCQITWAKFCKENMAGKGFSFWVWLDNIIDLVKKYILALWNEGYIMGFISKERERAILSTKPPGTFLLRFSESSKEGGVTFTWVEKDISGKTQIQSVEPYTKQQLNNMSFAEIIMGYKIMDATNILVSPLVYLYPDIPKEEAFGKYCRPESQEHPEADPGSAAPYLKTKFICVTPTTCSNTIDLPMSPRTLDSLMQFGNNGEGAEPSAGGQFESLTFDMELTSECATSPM
Chain of Nuclear factor erythroid 2-related factor 2 (Homo sapiens) (Q16236 whole entry, looked up): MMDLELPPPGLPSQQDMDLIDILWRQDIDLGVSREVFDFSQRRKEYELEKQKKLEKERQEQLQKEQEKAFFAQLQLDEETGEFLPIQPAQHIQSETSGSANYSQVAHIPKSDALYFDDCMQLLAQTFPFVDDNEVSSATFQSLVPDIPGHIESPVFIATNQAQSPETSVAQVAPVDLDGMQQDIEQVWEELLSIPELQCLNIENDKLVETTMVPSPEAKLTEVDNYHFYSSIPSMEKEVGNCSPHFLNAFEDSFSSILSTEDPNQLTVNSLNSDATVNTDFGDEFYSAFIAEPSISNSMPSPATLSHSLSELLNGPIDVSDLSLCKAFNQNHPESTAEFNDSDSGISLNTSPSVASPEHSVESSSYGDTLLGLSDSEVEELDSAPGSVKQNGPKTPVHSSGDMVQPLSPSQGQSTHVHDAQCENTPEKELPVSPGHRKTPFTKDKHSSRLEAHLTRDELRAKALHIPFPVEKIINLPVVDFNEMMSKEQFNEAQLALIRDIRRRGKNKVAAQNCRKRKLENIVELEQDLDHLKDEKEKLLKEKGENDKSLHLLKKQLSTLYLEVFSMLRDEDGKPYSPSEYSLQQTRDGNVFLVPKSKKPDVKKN
Chain of Cellular tumor antigen p53 (Homo sapiens) (P04637 whole entry, looked up): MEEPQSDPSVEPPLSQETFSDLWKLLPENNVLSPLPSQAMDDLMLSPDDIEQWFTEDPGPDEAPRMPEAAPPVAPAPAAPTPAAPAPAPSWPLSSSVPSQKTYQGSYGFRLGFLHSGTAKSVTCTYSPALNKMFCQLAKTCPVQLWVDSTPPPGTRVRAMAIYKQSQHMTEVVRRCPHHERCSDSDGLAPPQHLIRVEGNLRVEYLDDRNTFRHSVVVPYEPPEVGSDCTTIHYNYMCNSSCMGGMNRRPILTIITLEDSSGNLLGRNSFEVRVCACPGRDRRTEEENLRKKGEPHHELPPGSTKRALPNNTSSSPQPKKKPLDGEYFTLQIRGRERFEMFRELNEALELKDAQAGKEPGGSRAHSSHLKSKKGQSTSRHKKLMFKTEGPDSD

For `O=C(NO)C1(NS(=O)(=O)c2ccc(Oc3ccc(F)cc3)cc2)CCOCC1`, the outcome [1] was “inactive”, the AC50 [2] was 80.7 µM (active) and the AC50 [3] was 80 µM (active). For the same compound, the outcome [4] was “inactive”, the outcome [5] was “inactive” and the outcome [6] was “inactive”. The outcome [7] was “inactive”, the outcome [8] was “inactive” and the outcome [9] was “inactive”. For the same compound, the outcome [10] was “inactive”, the outcome [11] was “inactive” and the outcome (TIMP1, TIMP1 (gene 7076)) was “inactive”. For the same compound, the outcome [12] was “inactive”, the AC50 [13] was 78.1 µM (active) and the AC50 [14] was 12.2 µM (active). For the same compound, the AC50 [15] was 77.7 µM (active) and the outcome [16] was “inactive”.

With `NC(=O)NN=Cc1ccc([N+](=O)[O-])o1` the outcome [1] was “inactive”, the outcome [2] was “inactive” and the outcome [3] was “inactive”. For the same compound, the AC50 [4] was 11.4 µM (active), the outcome [5] was “inactive” and the outcome [6] was “inactive”. The outcome [7] was “inactive”, the outcome [8] was “inactive” and the outcome [9] was “inactive”. For the same compound, the AC50 [10] was 0.196 µM (active), the outcome [11] was “inactive” and the outcome (TIMP1, TIMP1 (gene 7076)) was “inactive”. For the same compound, the outcome [12] was “inactive”, the outcome [13] was “inactive” and the AC50 [17] was 9.92 µM (active). The outcome [14] was “inactive”, the outcome [15] was “inactive” and the outcome [16] was “inactive”. For the same compound, the outcome [18] was “inactive”.

In the case of `OC[C@H]1O[C@@](CO)(O[C@H]2O[C@H](CO)[C@@H](O)[C@H](O)[C@H]2O)[C@@H](O)[C@@H]1O`, the outcome [1] is reported as “inactive”, the outcome [2] is reported as “inactive” and the outcome [3] is reported as “inactive”. The outcome [4] was “inactive”, the outcome [5] was “inactive” and the outcome [6] was “inactive”. For the same compound, the outcome [7] was “inactive”, the outcome [8] was “inactive” and the outcome [9] was “inactive”. For the same compound, the outcome [10] was “inactive”, the outcome [11] was “inactive” and the outcome (TIMP1, TIMP1 (gene 7076)) was “inactive”. For the same compound, the outcome [12] was “inactive”, the outcome [13] was “inactive” and the outcome [14] was “inactive”. For the same compound, the outcome [15] was “inactive”, the outcome [16] was “inactive” and the outcome [18] was “inactive”.

With `CCCCCCCCCC` the outcome [1] was “inactive”, the outcome [2] was “inactive” and the outcome [3] was “inactive”. For the same compound, the outcome [5] was “inactive”, the outcome [6] was “inactive” and the outcome [7] was “inactive”. For the same compound, the outcome [8] was “inactive”, the outcome [9] was “inactive” and the outcome [10] was “inactive”. The outcome [11] was “inactive”, the outcome (TIMP1, TIMP1 (gene 7076)) was “inactive” and the outcome [12] was “inactive”. For the same compound, the outcome [13] was “inactive”, the outcome [17] was “inactive” and the outcome [14] was “inactive”. The outcome [15] was “inactive” and the outcome [16] was “inactive”.
